# Measured values reported in PubChem BioAssay.
# Records with an inconclusive call do not appear. The source made the active and inactive calls. Unless noted, no cut-off is given here; in the data, nearly all actives have AC50 up to about 26 µM.
# Experiments:
# [1] = liver-stage malaria parasite growth inhibition, primary screen, cell-based, HepG2, luciferase luminescence, HepG2 viability (AID 624349; in the data active = parasite load remaining mostly below about 12%, no sharp cut-off; inactive = mostly above about 10%;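 note: 100% = mean of DMSO negative control wells on the same plate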); conditions: P. berghei liver stage in HepG2, luciferase luminescence, concentration not given here; parasite load remaining: stronger effect = lower value; viability: measured here: HepG2 viability without parasites
# [2] = SU-DIPG-VI glioma cell viability, MIPE4.0 library, CellTiter-Glo luminescence, qHTS (AID 1347066; cut-off not given, nearly all actives have AC50 up to about 30 µM;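 note: cells exposed to compound for 48 hours before readout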); conditions: CellTiter-Glo ATP luminescence
# [3] = sensitizers of A549 cells to miR-34 induction, primary screen, imaging, A549 dox-inducible miR-34, nuclei and caspase counts (AID 1347080;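 active = compounds whose cell count with miR-34 switched on is under 0.7 times the count with it off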); conditions: A549 miR-34 inducible, Hoechst nuclei count, 48 h
# [4] = survival rescue of mitochondrial mutant cells in low glucose, primary screen, MELAS cybrids, Rieske KO mouse fibroblasts, CellTiter-Glo (AID 1508586;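 active = mean z-score across replicates of 1.96 or higher in either the MELAS or the Rieske mutant cell line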;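 note: z relative to plate mean and SD of compound and empty wells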)
# [5] = growth inhibition of DIPG glioma cells, dose response, cell-based, SU-DIPG-XIII, MIPE5.0, CellTiter-Glo, qHTS (AID 1347064; cut-off not given, nearly all actives have AC50 up to about 23 µM;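 for AC50: cells exposed to compound for 48 hours before the viability read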); conditions: SU-DIPG-XIII viability, CellTiter-Glo ATP luminescence
# [6] = viability loss in pontine glioma line – cell-based, SU-DIPG-XXV, MIPE5.0, CellTiter-Glo, qHTS, dose response (AID 1347065); conditions: CellTiter-Glo ATP luminescence;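 note: cells exposed to compound for 48 hours before ATP readout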
# [7] = JHH-DIPG-1 glioma cell viability, MIPE5.0 library, CellTiter-Glo luminescence, qHTS (AID 1347067); conditions: JHH-DIPG-1 glioma viability, CellTiter-Glo ATP luminescence;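 note: cells exposed to compound for 48 hours before readout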
# [8] = modifiers of HSF1 nuclear foci, imaging, Selleck Cancer Library (AID 1347162; in the data active = plate-normalised HSF1 focus index below about 0.46); conditions: human cells, at 10 µM; SSMD: measured here: HSF1 foci SSMD mean; cell count: measured here: cell number; plate-normalised HSF1 focus index: stronger effect = lower value
# [9] = SU-DIPG-XXV glioma cell viability, MIPE5.0 library, qHTS (AID 1347068; cut-off not given, nearly all actives have IC50 up to about 30 µM;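 for IC50: cells exposed to compound for 48 hours before viability readout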)
# [10] = stronger effect = lower value, cell number ratio, induced over uninduced
# [11] = measured here: relative caspase fold change +Dox/-Dox
# [12] = measured here: total cells with miR-34 induction, stronger effect = lower value
# [13] = measured here: total cells without miR-34 induction
# [14] = MELAS cybrid survival, CellTiter-Glo 48 h, stronger effect = higher value
# [15] = Rieske KO mouse fibroblast survival, CellTiter-Glo 72 h
smiles,measurement,setting,value
NC(=O)c1cccc(-c2cc(Nc3ccc(OC(F)(F)F)cc3)ncn2)c1,parasite load remaining,[1],33% (inactive)
same,viability,[1],100%
same,outcome,[2],inactive
same,fold change,[3]; [10],0.899 (inactive)
same,fold change,[3]; [11],1.65
same,cell count,[3]; [12],7160
same,cell count,[3]; [13],7960
same,z-score,[4]; [14],-0.11 (inactive)
same,z-score,[4]; [15],-0.362
c1cn2cc(-c3ccc4cn[nH]c4c3)nc(Nc3ccc(N4CCOCC4)cc3)c2n1,fold change,[3]; [10],0.776 (inactive)
same,fold change,[3]; [11],0.455
same,cell count,[3]; [12],4570
same,cell count,[3]; [13],5880
same,z-score,[4]; [14],1.34 (inactive)
same,z-score,[4]; [15],0.233
O=C(/C=C/C#Cc1cccc(NS(=O)(=O)c2ccccc2)c1)NO,AC50,[5],1.29 µM (active)
same,AC50,[6],1.82 µM (active)
same,AC50,[7],1.82 µM (active)
same,SSMD,[8],-2.13
same,cell count,[8],6610
same,plate-normalised HSF1 focus index,[8],0.874 (inactive)
CN(C)S(=O)(=O)c1ccc2c(c1)C(=Cc1cc3c([nH]1)CCCC3)C(=O)N2,outcome,[5],inactive
same,outcome,[2],inactive
COc1cc(N2CCN(C)CC2)ccc1Nc1nccc(-c2cn(C)c3cnccc23)n1,AC50,[5],10.5 µM (active)
same,AC50,[6],13.2 µM (active)
same,AC50,[7],18.6 µM (active)
same,outcome,[9],inactive
same,fold change,[3]; [10],0.785 (inactive)
same,fold change,[3]; [11],1.02
same,cell count,[3]; [12],4990
same,cell count,[3]; [13],6360
same,z-score,[4]; [14],1.95 (inactive)
same,z-score,[4]; [15],-5.23
Oc1ccc(C2CCN(c3ccnc4ccccc34)CC2)cc1O,AC50,[5],16.6 µM (active)
same,AC50,[7],20.9 µM (active)
Cc1cc(O[C@@H](CCC(F)(F)F)c2ccc(C(=O)NCCC(=O)O)cc2)cc(C)c1-c1ccc(C(C)(C)C)cc1,AC50,[5],11.8 µM (active)
same,AC50,[6],9.34 µM (active)
same,IC50,[9],8.33 µM (active)
C=CC(=O)Nc1cccc(Sc2nc(Nc3ccc(N4CCN(C)CC4)cc3)ncc2Cl)c1,AC50,[5],2.09 µM (active)
same,AC50,[6],1.48 µM (active)
same,AC50,[7],4.17 µM (active)
same,IC50,[9],1.66 µM (active)
same,fold change,[3]; [10],0.881 (inactive)
same,fold change,[3]; [11],1.05
same,cell count,[3]; [12],4990
same,cell count,[3]; [13],5660
same,z-score,[4]; [14],-0.417 (inactive)
same,z-score,[4]; [15],0.935
CC1(N)CCN(c2cccnc2NC(=O)c2nc(-c3ncccc3C(F)(F)F)cnc2N)CC1,outcome,[5],inactive
same,outcome,[7],inactive
Cc1cc(-c2cnn3c(NCC4CC(C)(O)C4)cc(Oc4cccnc4)nc23)ccc1C(=O)NC1CC1 (stereo not given),outcome,[5],inactive
same,AC50,[6],1.48 µM (active)
same,outcome,[9],inactive
CCN(CCCOc1ccc2c(Nc3cc(CC(=O)Nc4cccc(F)c4)[nH]n3)ncnc2c1)CCOP(=O)(O)O,outcome,[5],inactive
same,AC50,[6],1.18 µM (active)
same,outcome,[9],inactive
Cc1ccc(NS(=O)(=O)c2ccc3c(c2)C2C=CCC2C(c2ccc(C(=O)O)cc2)N3)cc1C (stereo not given),outcome,[5],inactive
same,outcome,[7],inactive
same,outcome,[9],inactive
Cc1cc(C)cc(Oc2ccc(CNC(=O)[C@H](C)N)cc2C)c1,AC50,[5],26.3 µM (active)
same,AC50,[6],18.6 µM (active)
same,outcome,[9],inactive
COC(=O)N[C@@H](C)CNc1nccc(-c2cn(C(C)C)nc2-c2cc(Cl)cc(NS(C)(=O)=O)c2F)n1,outcome,[5],inactive
same,AC50,[6],1.48 µM (active)
same,outcome,[9],inactive
Cc1nc2ccc(C(=O)N3CCC4(CC3)CC(=O)c3c(cnn3C(C)C)C4)cc2[nH]1,outcome,[5],inactive
same,outcome,[7],inactive
CN(Cc1ccccc1)C(=O)c1ccc(S(=O)(=O)Nc2ccccc2)cc1,outcome,[5],inactive
same,outcome,[7],inactive
same,outcome,[9],inactive
